Measured values taken from PubChem BioAssay (EPA / NIEHS).
Where “and” joins values, the source holds several entries; their conditions need not be identical. Identical values can stand only once. Some compounds were tested as several samples or in several runs, with calls that do not always agree. Calls of active or inactive are those of the source. Rule for the calls: active = hit-call score of the fitted dose curve at least 0.9, where 1 is the maximum; inactive = score below 0.9.

Columns and labels:
[1] = CEETOX_H295R_OHPREG: CeeTox H295R High-throughput Steroidogenesis Assay for OH-Pregnenolone (OHPREG) (AID 2283434); conditions: actives raise or lower the signal
Outline: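 Human adrenal H295R cells were prestimulated 48 h with 10 uM forskolin, then exposed 48 h to chemical in 0.1% DMSO. Medium 17alpha-hydroxypregnenolone was quantified by HPLC-MS/MS after MTBE extraction; bidirectional fitting versus DMSO baseline.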

[2] = CEETOX_H295R_CORTIC: CeeTox H295R High-throughput Steroidogenesis Assay for Corticosterone (CORTIC) (AID 2283437); conditions: actives raise or lower the signal;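 note: corticosterone secreted into medium quantified by mass spectrometry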
Outline: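 H295R cells were prestimulated 48 h with 10 uM forskolin, then exposed 48 h to test chemical in 0.1% DMSO. Medium corticosterone was MTBE-extracted and quantified by HPLC-MS/MS; bidirectional fit versus DMSO baseline.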

[3] = CEETOX_H295R_DOC: CeeTox H295R High-throughput Steroidogenesis Assay for DOC (AID 2283439); conditions: actives raise or lower the signal
Outline: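 H295R adrenal cells prestimulated 48 h with 10 uM forskolin, then exposed 48 h to test chemical (0.1% DMSO final). Medium 11-deoxycorticosterone extracted with MTBE, quantified by HPLC-MS/MS; bidirectional fit versus DMSO baseline; MTT viability in same wells.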

[4] = CEETOX_H295R_ESTRADIOL: CeeTox H295R High-throughput Steroidogenesis Assay for Estradiol (AID 2283440); conditions: actives raise or lower the signal;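 note: estradiol secreted into medium quantified by LC-MS/MS after dansyl derivatisation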
Outline: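 H295R adrenocortical cells were prestimulated with 10 uM forskolin for 48 h, then exposed to test chemical in 0.1% DMSO for 48 h. Medium estradiol was extracted with MTBE, dansyl-derivatized and quantified by HPLC-MS/MS; bidirectional fit versus DMSO.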

[5] = CEETOX_H295R_ESTRONE: CeeTox H295R High-throughput Steroidogenesis Assay for Estrone (AID 2283441); conditions: actives raise or lower the signal;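 note: estrone secreted into medium measured by LC-MS/MS after dansyl derivatization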
Outline: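 H295R cells; 48 h forskolin (10 uM) prestimulation; 48 h compound exposure, 0.1% DMSO final. Medium estrone: MTBE extraction, dansyl derivatization, HPLC-MS/MS. Bidirectional fit vs DMSO.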

[6] = CEETOX_H295R_PROG: CeeTox H295R High-throughput Steroidogenesis Assay for Progesterone (PROG) (AID 2283442); conditions: actives raise or lower the signal;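 for AC50: human H295R adrenal cells primed with 10 µM forskolin before dosing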
Outline: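 H295R human adrenal cells were prestimulated with 10 uM forskolin for 48 h, then exposed to test chemical (0.1% DMSO final) for 48 h. Medium progesterone was MTBE-extracted and quantified by HPLC-MS/MS, with bidirectional fitting against DMSO.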

[7] = read-out: Tumor necrosis factor receptor superfamily member 6 (Homo sapiens) (UniProt P25445); assay: LTEA_HepaRG_FAS: Life Technologies and Expression Analysis (LTEA) Assay for Fas cell surface death receptor (FAS) using HepaRG (AID 2283447); conditions: mRNA level, 48 h; actives raise or lower the signal
Outline: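 Differentiated human HepaRG cells, pre-cultured 48 h, were exposed in duplicate for 48 h to 8-point half-log concentrations (top 100 uM, 0.5% DMSO) in serum-free induction medium; FAS mRNA measured by qRT-PCR, normalized to ACTB/GAPDH/POLR2A, bidirectional fit versus DMSO.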

[8] = read-out: Fatty acid synthase (Homo sapiens) (UniProt P49327); assay: LTEA_HepaRG_FASN: Life Technologies and Expression Analysis (LTEA) Assay for Fatty Acid Synthase (FASN) using HepaRG (AID 2283448); conditions: mRNA level, 48 h; actives raise or lower the signal
Outline: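 Differentiated human HepaRG cells were exposed for 48 h in serum-free induction medium to eight half-log concentrations up to 100 uM in 0.5% DMSO, in duplicate. FASN mRNA was quantified by TaqMan qRT-PCR, normalized to ACTB/GAPDH/POLR2A, and fitted bidirectionally against DMSO.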

[9] = read-out: Cyclin D2 (CCND2), CCND2 (gene 894); assay: LTEA_HepaRG_CCND2: Life Technologies and Expression Analysis (LTEA) Assay for Cyclin D2 (CCND2) using HepaRG (AID 2283449); conditions: mRNA level, 48 h; actives raise or lower the signal;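 note: CCND2 transcript measured by TaqMan qRT-PCR and normalised to three housekeeping genes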
Outline: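 Differentiated human HepaRG cells were exposed for 48 h in serum-free induction medium to eight half-log concentrations topping at 100 uM (0.5% DMSO vehicle). CCND2 mRNA was quantified by TaqMan qRT-PCR, normalised to ACTB, GAPDH and POLR2A, and fitted bidirectionally against DMSO.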

[10] = read-out: Cyclin Dependent Kinase Inhibitor 1A (CDKN1A), CDKN1A (gene 1026); assay: LTEA_HepaRG_CDKN1A: Life Technologies and Expression Analysis (LTEA) Assay for Cyclin Dependent Kinase Inhibitor 1A (CDKN1A) using HepaRG (AID 2283450); conditions: mRNA level, 48 h; actives raise or lower the signal
Outline: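 Differentiated human HepaRG cells, pre-cultured 48 h, were exposed in duplicate for 48 h in serum-free induction medium to eight half-log concentrations up to 100 uM (0.5% DMSO). CDKN1A mRNA was measured by qRT-PCR, normalized to ACTB/GAPDH/POLR2A, bidirectionally fitted versus DMSO.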

[11] = read-out: flavin-containing dimethylaniline monooxygenases 3 (FMO3), FMO3 (gene 2328); assay: LTEA_HepaRG_FMO3: Life Technologies and Expression Analysis (LTEA) Assay for flavin-containing dimethylaniline monooxygenases 3 (FMO3) using HepaRG (AID 2283453); conditions: mRNA level, 48 h; actives raise or lower the signal;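 for AC50: FMO3 transcript by TaqMan qRT-PCR normalized to ACTB GAPDH and POLR2A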
Outline: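 HepaRG, 48 h exposure, 8-pt half-log series from 100 uM, 0.5% DMSO vehicle, duplicates; FMO3 transcript by Fluidigm TaqMan qRT-PCR, housekeeping-normalized; gain/loss fit vs DMSO.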

[12] = read-out: Cytochrome P450 (CYP1A1), CYP1A1 (gene 1543); assay: LTEA_HepaRG_CYP1A1: Life Technologies and Expression Analysis (LTEA) Assay for Cytochrome P450 (CYP1A1) using HepaRG (AID 2283454); conditions: mRNA level, 48 h; actives raise or lower the signal
Outline: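 Differentiated HepaRG cells in serum-free induction medium were exposed in duplicate for 48 h to eight half-log concentrations up to 100 uM in 0.5% DMSO. CYP1A1 mRNA was quantified by TaqMan qRT-PCR, normalized to ACTB, GAPDH and POLR2A.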

[13] = read-out: CFLAR gene, CFLAR (gene 8837); assay: LTEA_HepaRG_CFLAR: Life Technologies and Expression Analysis (LTEA) Assay for CFLAR gene using HepaRG (AID 2283455); conditions: mRNA level, 48 h; actives raise or lower the signal
Outline: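 HepaRG cells were plated for 48 h, switched to serum-free induction medium, then exposed in duplicate for 48 h to 8 concentrations (top 100 uM, half-log steps, 0.5% DMSO). CFLAR mRNA was measured by qRT-PCR, normalized to ACTB, GAPDH and POLR2A.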

[14] = read-out: Forkhead box O1 (FOXO1), FOXO1 (gene 2308); assay: LTEA_HepaRG_FOXO1: Life Technologies and Expression Analysis (LTEA) Assay for Forkhead box O1 (FOXO1) using HepaRG (AID 2283456); conditions: mRNA level, 48 h; actives raise or lower the signal
Outline: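 Differentiated human HepaRG cells in serum-free induction medium were exposed in duplicate for 48 h to eight half-log concentrations (top 100 uM, 0.5% DMSO). FOXO1 mRNA was measured by TaqMan qRT-PCR, normalised to ACTB, GAPDH and POLR2A, and fitted bidirectionally against DMSO.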

[15] = read-out: growth arrest and DNA damage 45 (GADD45A), GADD45A (gene 1647); assay: LTEA_HepaRG_GADD45A: Life Technologies and Expression Analysis (LTEA) Assay for growth arrest and DNA damage 45 (GADD45A) using HepaRG (AID 2283458); conditions: mRNA level, 48 h; actives raise or lower the signal
Outline: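 Differentiated HepaRG cells were exposed in duplicate for 48 h in serum-free induction medium to 8-point half-log concentrations up to 100 uM in 0.5% DMSO. GADD45A mRNA was measured by TaqMan qRT-PCR, normalized to ACTB, GAPDH and POLR2A, with bidirectional fitting versus DMSO.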

[16] = read-out: Forkhead box O3 (FOXO3), FOXO3 (gene 2309); assay: LTEA_HepaRG_FOXO3: Life Technologies and Expression Analysis (LTEA) Assay for Forkhead box O3 (FOXO3) using HepaRG (AID 2283459); conditions: mRNA level, 48 h; actives raise or lower the signal
Outline: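 Differentiated human HepaRG cells in serum-free induction medium were exposed in duplicate for 48 h to eight half-log concentrations up to 100 uM in 0.5% DMSO. FOXO3 mRNA was quantified by qRT-PCR, normalized to ACTB, GAPDH and POLR2A, with bidirectional fitting versus DMSO.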

[17] = CEETOX_H295R_ANDR: CeeTox H295R High-throughput Steroidogenesis Assay for Androstenedione (ANDR) (AID 2283436); conditions: actives raise or lower the signal
Outline: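 H295R human adrenal cells (passages ≤10) were exposed to test chemicals for 48 h; androstenedione in medium was MTBE-extracted and quantified by HPLC-MS/MS against a 7-point standard curve. Bidirectional fitting used DMSO as baseline.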

[18] = CEETOX_H295R_TESTO: CeeTox H295R High-throughput Steroidogenesis Assay for Testosterone (TESTO) (AID 2283457); conditions: actives raise or lower the signal
Outline: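 H295R human adrenal cells in DMEM/F12 with ITS+ and Nu-Serum, exposed to chemicals for 48 h. Testosterone in medium measured by MTBE extraction, reverse-phase HPLC-MS/MS; bidirectional fit versus DMSO baseline. MTT viability checked in same wells.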

[19] = read-out: Cyclin D1 (CCND1), CCND1 (gene 595); assay: LTEA_HepaRG_CCND1: Life Technologies and Expression Analysis (LTEA) Assay for Cyclin D1 (CCND1) using HepaRG (AID 2283451); conditions: mRNA level, 48 h; actives raise or lower the signal;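 note: TaqMan qRT-PCR transcript level normalised to ACTB GAPDH and POLR2A housekeeping genes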
Outline: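 Differentiated human HepaRG cells in serum-free induction medium were exposed 48 h to eight half-log concentrations up to 100 uM in 0.5% DMSO; mRNA quantified by TaqMan qRT-PCR, normalized to ACTB, GAPDH, POLR2A, fitted bidirectionally versus DMSO.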

Measured: AC50

Fatty acid synthase (Homo sapiens), sequence (P49327 whole entry, looked up): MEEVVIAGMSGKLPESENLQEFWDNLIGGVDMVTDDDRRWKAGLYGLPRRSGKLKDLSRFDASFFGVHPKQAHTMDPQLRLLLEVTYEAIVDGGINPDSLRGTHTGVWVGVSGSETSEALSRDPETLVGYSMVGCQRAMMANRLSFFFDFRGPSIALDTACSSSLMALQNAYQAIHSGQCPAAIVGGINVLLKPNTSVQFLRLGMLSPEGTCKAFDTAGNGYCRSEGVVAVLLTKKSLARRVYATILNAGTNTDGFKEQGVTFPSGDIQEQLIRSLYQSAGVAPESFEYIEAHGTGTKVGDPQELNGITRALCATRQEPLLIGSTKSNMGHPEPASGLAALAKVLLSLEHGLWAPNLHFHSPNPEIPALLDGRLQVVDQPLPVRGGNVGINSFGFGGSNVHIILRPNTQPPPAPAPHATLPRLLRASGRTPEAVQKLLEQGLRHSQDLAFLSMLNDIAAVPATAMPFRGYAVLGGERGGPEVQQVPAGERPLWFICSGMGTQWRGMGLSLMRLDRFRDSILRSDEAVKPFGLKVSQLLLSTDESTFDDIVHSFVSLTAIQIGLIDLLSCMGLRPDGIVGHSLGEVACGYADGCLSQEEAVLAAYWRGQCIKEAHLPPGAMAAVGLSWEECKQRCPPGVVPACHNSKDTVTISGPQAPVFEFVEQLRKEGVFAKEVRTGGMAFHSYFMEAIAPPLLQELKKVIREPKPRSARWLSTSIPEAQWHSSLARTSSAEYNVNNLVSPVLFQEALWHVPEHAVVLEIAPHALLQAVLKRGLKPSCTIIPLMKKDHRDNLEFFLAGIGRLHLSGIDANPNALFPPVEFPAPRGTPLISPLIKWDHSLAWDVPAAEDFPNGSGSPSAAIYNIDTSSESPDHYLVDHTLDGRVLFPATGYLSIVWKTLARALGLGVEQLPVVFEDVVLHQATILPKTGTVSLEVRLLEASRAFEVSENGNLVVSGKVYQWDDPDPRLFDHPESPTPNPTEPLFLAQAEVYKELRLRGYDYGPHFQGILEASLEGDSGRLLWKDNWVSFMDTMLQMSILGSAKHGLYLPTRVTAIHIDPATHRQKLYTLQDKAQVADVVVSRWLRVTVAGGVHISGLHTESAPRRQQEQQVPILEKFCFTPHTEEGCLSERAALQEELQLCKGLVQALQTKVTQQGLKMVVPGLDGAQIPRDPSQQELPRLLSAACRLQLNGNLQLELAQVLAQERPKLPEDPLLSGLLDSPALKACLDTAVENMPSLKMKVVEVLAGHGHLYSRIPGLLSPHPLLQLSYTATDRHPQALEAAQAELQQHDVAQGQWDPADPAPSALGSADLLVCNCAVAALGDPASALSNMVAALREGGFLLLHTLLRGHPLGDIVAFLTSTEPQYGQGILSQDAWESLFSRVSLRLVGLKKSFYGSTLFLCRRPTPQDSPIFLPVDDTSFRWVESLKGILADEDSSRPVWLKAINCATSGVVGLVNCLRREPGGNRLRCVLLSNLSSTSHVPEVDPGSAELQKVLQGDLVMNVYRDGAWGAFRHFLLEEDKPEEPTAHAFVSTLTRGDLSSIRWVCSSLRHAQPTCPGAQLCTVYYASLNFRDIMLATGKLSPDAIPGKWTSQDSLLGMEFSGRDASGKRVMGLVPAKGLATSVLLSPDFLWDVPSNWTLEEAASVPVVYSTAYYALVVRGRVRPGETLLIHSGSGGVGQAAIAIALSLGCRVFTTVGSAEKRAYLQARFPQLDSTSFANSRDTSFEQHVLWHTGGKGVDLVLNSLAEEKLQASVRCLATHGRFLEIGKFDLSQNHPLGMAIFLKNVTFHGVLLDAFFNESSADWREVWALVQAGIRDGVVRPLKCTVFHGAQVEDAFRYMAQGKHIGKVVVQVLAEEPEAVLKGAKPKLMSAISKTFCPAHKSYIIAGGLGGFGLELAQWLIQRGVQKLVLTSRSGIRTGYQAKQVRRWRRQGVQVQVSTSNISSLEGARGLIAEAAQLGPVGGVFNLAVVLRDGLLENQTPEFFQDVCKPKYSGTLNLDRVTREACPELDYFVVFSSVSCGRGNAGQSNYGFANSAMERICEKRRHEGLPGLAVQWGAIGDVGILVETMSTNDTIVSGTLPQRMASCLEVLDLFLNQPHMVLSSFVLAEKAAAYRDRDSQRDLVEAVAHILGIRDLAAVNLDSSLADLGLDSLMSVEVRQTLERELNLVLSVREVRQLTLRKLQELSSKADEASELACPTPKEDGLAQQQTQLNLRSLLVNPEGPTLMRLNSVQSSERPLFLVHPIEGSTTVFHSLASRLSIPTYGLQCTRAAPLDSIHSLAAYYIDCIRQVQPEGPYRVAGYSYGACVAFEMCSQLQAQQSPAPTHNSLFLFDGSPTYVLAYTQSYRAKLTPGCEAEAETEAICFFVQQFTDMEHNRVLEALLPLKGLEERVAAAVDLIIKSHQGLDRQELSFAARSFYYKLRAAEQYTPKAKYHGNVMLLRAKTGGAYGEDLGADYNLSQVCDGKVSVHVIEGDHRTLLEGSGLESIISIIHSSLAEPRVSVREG

COc1nn(CSP(=S)(OC)OC)c(=O)s1
active: [2] 33.1 µM | [3] 40.2 µM | [4] 11.5 µM | [5] 21.4 µM | [6] 38.2 µM | [12] 24.3 µM
not listed: [17] | [18] | [19]
inactive: all other assays above

CCCN(CCC)c1c([N+](=O)[O-])cc(C(F)(F)F)cc1[N+](=O)[O-]
active: [12] 50 µM
not listed: [2] | [3] | [4] | [5] | [14] | [19]
inactive: all other assays above

C#CCN1C(=O)COc2cc(F)c(N3C(=O)C4=C(CCCC4)C3=O)cc21
active: [12] 65.6 µM
not listed: [9] | [14] | [19]
inactive: all other assays above

Oc1cc(Cl)ccc1Oc1ccc(Cl)cc1Cl
inactive: [1] | [2] | [3] | [6] | [7] | [8] | [9] | [10] | [11] | [13] | [15] | [16]
active: [8] 69.9 µM | [11] 85.1 µM | [12] 77.3 µM and 88.3 µM and 79.3 µM | [15] 10.1 µM | [16] 0.067 µM

O=[N+]([O-])c1c(Cl)c(Cl)c(Cl)c(Cl)c1Cl
active: [19] 50 µM | [12] 81.3 µM
not listed: [14]
inactive: all other assays above
